Rows were chosen to be rich in hits. Some 14% of all compounds tested hit in one or more screens of this group.
A350 fluor: A350 region autofluorescence; max dye-equivalent concentration, M; AID 590; 59,000 compounds, 11% hits; Compound autofluorescence, 340/450 nm, Alexa 350 dye-equivalents; active compounds read high; in the data active = max dye-equivalent concentration above about 10 nM; inconclusive = mostly about 1.1 nM to 9.6 nM
4MU fluor: compounds fluorescent in 4-MU spectral region; AID 589; 59,000 compounds, 11% hits; max dye-equivalent concentration, M; compound autofluorescence, 340/450 nm, 4-MU equivalents; active compounds read high; in the data active = max dye-equivalent concentration above about 10 nM; inconclusive = mostly about 1.1 nM to 9.6 nM
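Compounds in 100 mM Tris, pH 8.0, sat 15 min at room temperature before fluorescence was read at 340 nm excitation/450 nm emission; a per-plate six-point 4-MU standard curve converted signals to dye-equivalent concentration at each compound concentration.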
HADH2 inh: inhibitors of human HADH2 dehydrogenase | Q99714 | recombinant HADH2, NADH fluorescence, beta-hydroxybutyryl-CoA | Potency, µM (top dose mostly 57.1 µM), for inactives: at the highest dose activity change, negative = inhibition, most hits filed as inhibitors | 73,000 compounds, 3.4% hits | AID 886; also: potency is read from the fitted curve at half-maximal effect; % is scaled to controls: 0 for no effect and ±100 for the full control effect; nearly all actives have a fitted effect of over 60% in size
Target sequence (Q99714 whole entry, looked up, one chain of several): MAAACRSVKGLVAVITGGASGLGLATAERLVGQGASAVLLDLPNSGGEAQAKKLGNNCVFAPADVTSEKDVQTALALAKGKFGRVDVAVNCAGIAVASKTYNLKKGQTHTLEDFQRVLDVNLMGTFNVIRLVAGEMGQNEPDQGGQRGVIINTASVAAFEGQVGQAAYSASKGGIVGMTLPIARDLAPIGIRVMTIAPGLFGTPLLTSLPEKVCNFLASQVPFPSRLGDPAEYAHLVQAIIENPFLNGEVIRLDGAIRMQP
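Buffer 100 mM Tris-HCl pH 9.0/0.01% Tween-20; HADH2 20 nM; NAD+ 1 mM; beta-hydroxybutyryl-CoA 90 uM (all final). 15 min cpd preincubation, RT.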
CRE Fsk mod: CRE-bla signaling modulation under forskolin stimulation; CHO CRE-bla reporter (cAMP response element driving beta-lactamase), forskolin EC10, beta-lactamase ratio; Potency, µM (top dose mostly 38.2 µM), without a hit: top-dose activity change, negative = inhibition, most hits filed as activators; 71,000 compounds, 2.5% hits; AID 662; active = well fitted activation curve with a large enough effect in the signal ratio, with a control signal flat, not every such curve was filed as active; inconclusive = small, poorly fitted or top-dose-only effect, or effect the other way, or a change in a side signal; the % refers to the signal ratio; also: potency is read from the fitted curve at half-maximal effect; % of control where 0% means no effect
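Modulation of forskolin-driven signalling is measured in CHO cells carrying a CRE-controlled beta-lactamase reporter. Cells are stimulated with EC10 NKH 477 in the presence of titrated compound for 3 h at 37 °C, then loaded with CCF4 for 2 h at room temperature.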
AID923: qHTS Assay for Allosteric/Competitive Inhibitors of Caspase-1: Spectroscopic Profiling in AFC Spectral Region; compound fluorescence, AFC spectral region (405/520 nm); Potency, µM (highest dose often 57.5 µM), inactives show at the top dose fluorescence increase, usual class: activators; 75,000 compounds, 1.1% hits; AID 923, 2007; also: potency is read from the fitted curve at half-maximal effect; 0% is about no effect
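Baseline compound fluorescence (AFC region, 405 nm ex/520 nm em) taken from the intercept of kinetic reads with 50 nM caspase-1 and 5 uM Ac-WEHD-AFC; normalized to an on-plate AFC standard curve; compounds titrated up to 57 uM.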
HSD17B inhib: HSD17B dehydrogenase inhibition. Q99714. recombinant HSD17B10, NADH fluorescence kinetic. 75,000 compounds, 7.6% hits. AID 893. Potency, µM (doses to about 57.1 µM), without a hit: at the top dose activity change, negative = inhibition, hits mostly inhibitors;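 also: the protocol describes HADH2 (HSD17B10) and not the HSD17B4 of the title; potency is read from the fitted curve at half-maximal effect; % is scaled to controls: 0 for no effect and ±100 for the full control effect; nearly all actives have a fitted effect of over 70% in size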
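His-tagged E. coli-expressed HADH2 at 20 nM in 100 mM Tris-HCl pH 9.0 with 0.01 % Tween-20, preincubated 15 min with compound at room temperature. Reaction with 1 mM NAD+ and 90 uM beta-hydroxybutyryl coenzyme A; NADH fluorescence (360/450 nm) read kinetically over 4 min, last minus first point.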
The depositor's hits bear a star; i = inactive; ? = inconclusive; / = not tested or not shown; ! = repeats disagree; [ ] = another dose, or the depositor's remark. Unless noted, calls follow the shape of the dose curve; as a rule, active = well fitted curve in the direction sought with a large enough effect; inconclusive = small, poorly fitted or top-dose-only effect, or another doubt; inactive = no such curve, though single readings can be large; an effect the other way counts as inactive or inconclusive.

SMILES	A350 fluor	4MU fluor	HADH2 inh	CRE Fsk mod	AID923	HSD17B inhib
Cc1ccnc(-n2c(C)nc3ccccc3c2=O)c1	/	/	1%	-3%	-2%	7%
C[C@@H]1Cc2cc3c(cc2C(c2ccc(N)cc2)=NN1)OCO3	i	i	?	9%	-1%	6%
NNC(=O)c1ccc(O)cc1	i	i	11%	2%	-4%	5%
CN1CCN(C(=O)COc2ccc(-c3nc4ccccc4s3)cc2)CC1	?	?	?	10%	/	25µM*
CN1C[C@@H](C(=O)N[C@]2(C)O[C@]3(O)[C@H]4CCCN4C(=O)[C@H](Cc4ccccc4)N3C2=O)C[C@H]2c3cccc4[nH]cc(c34)C[C@@H]21	i	i	?	-26%	-1%	-3%
C[C@@H]1[C@H]2C=C[C@@H]1[C@@H](c1c3ccc(=O)c(O)c-3oc3c(O)c(O)ccc13)[C@@H]2C(=O)O	i	i	0.79µM*	-14%[7.6 µM]	0%[11.5 µM]	1µM*
CN1C(=O)c2ccccc2Sc2ccc(C(=O)N3CCC4(CC3)OCCO4)cc21	i	i	0%	?	1%	11%
O=C(OC1Cc2c(O)cc(O)cc2OC1c1cc(O)c(O)c(O)c1)c1cc(O)c(O)c(O)c1 (centres undefined)	/	/	/	/	-1%	7.9µM*
COc1ccc(CC2c3cc(OC)c(OC)cc3CCN2C)cc1OC (centres undefined)	3.6e-08M*	3.8e-08M*	-6%	?	4%	?
NCCc1ccc(O)cc1	7.1e-08M*!	5.9e-08M*!	8%	?	-2%	6%
CC1CCCCN1CC(=O)c1ccc2cc[nH]c2c1 (centres undefined)	/	/	?	?	4%	32µM*
O=C(Cc1ccc(Cl)c(Cl)c1)N1CCCC[C@H]1CN1CCCC1	6.5e-08M*	6.7e-08M*	5%	-23%	-1%	24%
C(=NC1CCCCC1)=NC1CCCCC1	/	/	-2%	-3%	3%	4%
N#CCBr	/	/	-9%	-18%	1%	0%
COP(=O)(OC)O/C(=C\Cl)c1cc(Cl)c(Cl)cc1Cl	/	/	-8%	1%	1%	4%
Nc1ccccc1O.O.O=C(O)[C@H]1[O][Sb][O][C@H]1C(=O)O	?	?	-10%[11.4 µM]	9%[7.6 µM]	-4%[11.5 µM]	-6%[11.4 µM]
COc1ccc2c(c1OC)C(=O)OC2C1c2cc3c(cc2CCN1C)OCO3 (centres undefined)	/	/	7%	-5%	1%	?
COC(=O)N1CCN(C(=O)Cc2ccc(Cl)c(Cl)c2)[C@H](CN2CCCC2)C1	i	i	10%	?	0%	-11%
CC(C)c1cccc(C(C)C)c1O	1.2e-07M*	1.5e-07M*	-5%	2%	-2%	-5%
CNCCc1c[nH]c2ccccc12	5.6e-08M*	4.5e-08M*	/	/	/	/
Oc1cc(Cl)c(Cl)c(Cl)c1Cl	/	/	32µM*	?	-4%	-4%
CCc1ccccc1NC(=O)CSc1nnc([C@@H](N)Cc2c[nH]c3ccccc23)o1	i	i	-7%	-3%	5%	-9%
CC(C)NS(=O)(=O)c1ccc(OCC(=O)N2CCN(C)CC2)cc1	/	/	0%	-1%	0%	5%
O=CN1C[C@H]2C[C@@H](C1)c1cccc(=O)n1C2	i	i	-5%	-17%	/	/
COP(=O)(OC)C(O)C(Cl)(Cl)Cl (centres undefined)	2.7e-07M*	2.4e-07M*	/	/	/	/
Cc1cccc(N2CCc3c2nc2ccccc2c3N)c1	3e-07M*	3.1e-07M*	105%	0%	0%	32µM*
CC1=C(O)C(=O)[C@H]2O[C@@H]2C1=O	/	/	?	?	5%	26%
CCCCCCCCCc1ccc(O)cc1	/	/	?	5µM*	-3%	?

Source: PubChem
